{"source": "ChEMBL document CHEMBL4513216", "about": "“Probing the Open Global Health Chemical Diversity Library for Multistage-Active Starting Points for Next-Generation Antimalarials” (ACS Infect Dis, 2020)", "note": "The whole screen tested about 68,000 compounds, of which about 2,700 (4%) showed an effect of 50% or more. The sample as a whole holds a higher share of strong results than the screen did.", "data": [{"system": "Plasmodium berghei", "experiment": "Screen against P. berghei liver stage (PbLuc), transformed with Luciferase, at 2uM", "format": "functional, HepG2", "details": "tested at 2 uM", "units": {"INHIBITION": "%"}, "values": [{"compound": "CNS(=O)(=O)c1ccc(CN2CCN3CCNC(=O)C3C2)cc1", "note": "(stereo not given)", "INHIBITION": -43.5}, {"compound": "CN(C)C(CNCc1nc(-c2ccsc2)no1)c1cccs1", "note": "(stereo not given)", "INHIBITION": 58.14}, {"compound": "Cc1ccc(CN[C@@H]2COC[C@H]2Cc2cc(C)no2)cc1", "INHIBITION": 20.08}, {"compound": "COc1ncc(C2(O)CCN(Cc3ccc(F)c(F)c3)CC2)c(OC)n1", "INHIBITION": 10.83}, {"compound": "O=C(CC1CC2(CCNCC2)c2ccccc21)NCC1CC1", "note": "(stereo not given)", "INHIBITION": -1.81}, {"compound": "Cc1cc(=O)[nH]c(SCC(=O)N(C)CC2Cc3ccccc3CN2C)n1", "note": "(stereo not given)", "INHIBITION": -15.36}, {"compound": "c1cc(-c2nnn3c2COC(CNCC2CCOCC2)C3)ccn1", "note": "(stereo not given)", "INHIBITION": 86.79}, {"compound": "COc1ccc(CC(=O)N2CCCC(c3nncn3C)C2)cc1", "note": "(stereo not given)", "INHIBITION": 14.26}, {"compound": "CCc1nnc2n1CCN(C(=O)c1ccc3nc(C)c(C)nc3c1)C2", "INHIBITION": -72.78}, {"compound": "c1cnc(-c2nc(CN3CCn4c(nnc4C4CC4)C3)cs2)nc1", "INHIBITION": 63.64}, {"compound": "CC(C)(C)OC(=O)NCC1CCCCN1Cc1ccncc1", "note": "(stereo not given)", "INHIBITION": 54.29}, {"compound": "Cc1ccc(S(=O)(=O)N2CCOCC2C(N)=O)c(F)c1", "note": "(stereo not given)", "INHIBITION": 14.17}, {"compound": "Cc1nc(C)n(C2CCCN(C(=O)CCCOc3ccccc3)C2)n1", "note": "(stereo not given)", "INHIBITION": -17.71}, {"compound": "CCn1ncc(CN2CCc3nc(-c4cccnc4)nc(O)c3C2)c1C", "INHIBITION": 21.14}, {"compound": "O=C(C1CCOCC1)N1CCc2ncnc(-c3ccc(F)cc3)c2CC1", "INHIBITION": -7.01}, {"compound": "Cc1cnc(C(=O)N2C[C@@H]3CC[C@H]2CN(Cc2cscn2)C3)[nH]1", "INHIBITION": -0.62}, {"compound": "Cc1ccc(Nc2nccc(C3CN(CC(N)=O)C3)n2)nc1", "INHIBITION": 9.79}, {"compound": "CS(=O)(=O)N1CCO[C@@H]2CN(C(=O)Cc3cccs3)CC[C@@H]2C1", "INHIBITION": 20.87}, {"compound": "Cn1cc(C2CCCN2C(=O)CCCOCc2ccccc2)cn1", "note": "(stereo not given)", "INHIBITION": -3.9}, {"compound": "CCc1c(C)nc(N)nc1NCCSCc1[nH]cnc1C", "INHIBITION": 29.98}, {"compound": "CC(NC(=O)c1cccc(CCC(C)(C)O)c1)c1nnc(N)s1", "note": "(stereo not given)", "INHIBITION": 18.84}, {"compound": "Cc1ccc(-c2cc(CNC(=O)N3CCC(O)CC3)on2)cc1", "INHIBITION": -5.7}, {"compound": "CNC(=O)[C@@H](C1CC1)N1CCC[C@H]1C(=O)NCC(C)C", "INHIBITION": 40.28}, {"compound": "CCC(=O)N1CCC(Oc2ccc(C(=O)NCCN(C)C)cc2Cl)CC1", "INHIBITION": 51.96}, {"compound": "CCC(Nc1cccc(OC)c1)C(=O)NCc1ccc2c(c1)OCO2", "note": "(stereo not given)", "INHIBITION": 11.6}, {"compound": "Cc1nc(N2CCCCC2)ncc1-c1cc(=O)[nH]c(N2CCCC2)n1", "INHIBITION": 17.48}, {"compound": "COc1cccc(-c2noc(C3CCN(Cc4ccc(C)cc4)C3)n2)c1", "note": "(stereo not given)", "INHIBITION": 58.96}, {"compound": "Cc1ncsc1CN1CCn2c(COc3cccnc3)cnc2C1C", "note": "(stereo not given)", "INHIBITION": -48.36}, {"compound": "O=C(C1CCCC1)N1CC2(CCN(C3COC3)CC2)Cc2ccccc21", "INHIBITION": -3.1}, {"compound": "Cc1nc(CCNC(=O)NC2CCN(c3ncccn3)CC2)cs1", "INHIBITION": -17.45}, {"compound": "CCn1c(CC2CCN(C(=O)C3CCOC3)CC2)nn(C)c1=O", "note": "(stereo not given)", "INHIBITION": -47.18}, {"compound": "OC(CNCc1nnc2ccccn12)c1ccc2c(c1)OCO2", "note": "(stereo not given)", "INHIBITION": 31.54}, {"compound": "Cc1cccnc1NC(=O)N(CCO)Cc1ccsc1", "INHIBITION": 36.95}, {"compound": "O=C1CCC2(CCC(NCc3ccsc3)CC2)N1Cc1ccccc1", "note": "(stereo not given)", "INHIBITION": 31.5}, {"compound": "Cc1c(Br)cc2c(c1C)OCC(N(C)C)C2=O", "note": "(stereo not given)", "INHIBITION": -5.64}, {"compound": "Cc1ccc2c(c1)CN(C(=O)C1CCCCC1)C(CN(C)C)CO2", "note": "(stereo not given)", "INHIBITION": 38.1}, {"compound": "CCN(CC1CCOCC1)C(=O)C1CC(=O)N(Cc2cccnc2)C1", "note": "(stereo not given)", "INHIBITION": 10.83}, {"compound": "COc1ccc(OCCCNCCn2cccn2)cc1", "INHIBITION": 31}, {"compound": "Cc1cn2c(n1)CCC(NC(=O)CCOc1cccc(F)c1)C2", "note": "(stereo not given)", "INHIBITION": -34.22}, {"compound": "Cc1nc(C)c2c(n1)CCN(C(=O)C1(C#N)CC1)CC2", "INHIBITION": 89.37}, {"compound": "CCN(C(=O)NCc1ccccc1OC(F)F)C(C)c1cccnc1", "note": "(stereo not given)", "INHIBITION": 38.67}, {"compound": "Cc1ccc(CN(CCCn2ccnc2)Cc2c(F)cccc2F)s1", "INHIBITION": 36.26}, {"compound": "c1ccc(-c2ccc(C3CNCCO3)nc2)cc1", "note": "(stereo not given)", "INHIBITION": 36.92}, {"compound": "CN1CCN(Cc2cn3c(n2)CN(CC2CC2)CC3)CC1", "INHIBITION": 70.17}, {"compound": "CCc1sc(-c2nnc(CNC(C)Cn3cc(C)cn3)o2)cc1C", "note": "(stereo not given)", "INHIBITION": -11.19}, {"compound": "CSc1ccccc1C(=O)N(C)C1CCCN(CCc2ccccc2)C1", "note": "(stereo not given)", "INHIBITION": -1.89}, {"compound": "CC(C)(CN1CCC(Cc2ccc(C(=O)O)cc2)C1)N1CCOCC1", "note": "(stereo not given)", "INHIBITION": 52.01}, {"compound": "Cc1n[nH]c(C2CN(C(=O)CCc3cscn3)CCO2)n1", "note": "(stereo not given)", "INHIBITION": -4.43}, {"compound": "Cn1cc(N2C(=O)CC[C@@H]3[C@H]2CCN3Cc2nccs2)cn1", "INHIBITION": -20.87}, {"compound": "O=C(CCSc1ccccc1F)NCc1cccnc1", "INHIBITION": -67.38}, {"compound": "O=C(Nc1ccccc1C(=O)N1CCCC1)NC1CCOCC1", "INHIBITION": 70.83}, {"compound": "O=C(NCCN1CCOCC1)c1ccc(-n2ccc3ccccc32)s1", "INHIBITION": 52.4}, {"compound": "Cc1nc(C)n(CC2CCCN2CC(=O)Nc2cc(C)on2)n1", "note": "(stereo not given)", "INHIBITION": -1.02}, {"compound": "C=c1ncsc1=C1NN=C(C2CCCN2C(=O)CCn2ccc(C)n2)O1", "note": "(stereo not given)", "INHIBITION": -16.2}, {"compound": "CCc1n[nH]c(C2CN(C(=O)Cc3ccc(C)nc3)CCO2)n1", "note": "(stereo not given)", "INHIBITION": 36.48}, {"compound": "c1ccc(CO[C@@H]2CO[C@@]3(CCN(Cc4ccccn4)C3)C2)nc1", "INHIBITION": 40.25}, {"compound": "CCCS(=O)(=O)N1C[C@@H]2C[C@H](C(=O)N3CCN(C)CC3)[C@H](C1)O2", "INHIBITION": 72.68}, {"compound": "CSCC(=O)N1CCC(Oc2cccc(C)c2)CC1", "INHIBITION": 10.91}, {"compound": "CS(=O)(=O)Cc1cc(Cl)c2c(c1)OCCCO2", "INHIBITION": 45.82}, {"compound": "Cc1cc(NC(=O)CN2CCCC2c2noc(C)n2)n(C(C)(C)C)n1", "note": "(stereo not given)", "INHIBITION": 7.71}, {"compound": "CC(C)(C)C(=O)NCCC(=O)NS(=O)(=O)c1cccc(C#N)c1", "INHIBITION": -49}, {"compound": "O=C1CC[C@@H](C(=O)N2CCC(Cn3cc(C4CCCCC4)nn3)CC2)N1", "INHIBITION": 17.61}, {"compound": "CNCC1CCC(c2cc(CN(C)C(=O)c3cnccn3)n(C)n2)CC1", "note": "(stereo not given)", "INHIBITION": 24.98}, {"compound": "CS(=O)(=O)CCC(=O)N1CCC2(CCCN(C3CCOCC3)C2=O)C1", "note": "(stereo not given)", "INHIBITION": -11.19}, {"compound": "Cc1cc(C(O)CCNC(=O)c2ccc(Cl)s2)c(C)o1", "note": "(stereo not given)", "INHIBITION": -16.88}]}]}
